Among all 5,500 compounds or so, about 2,000 (36%) were called active. Another 18% or so got no clear call; they are omitted. Rule as the data show it: active = normalized growth mostly below about 0.91 (no sharp cut-off); inconclusive = no clear call, values can overlap the other calls; inactive = mostly above about 0.92. The list shows a part of the results.
Experiment: chemical genetic growth profiling, strain panel (AID 1159580);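 also: tested at 20 µM; growth read once vehicle control cultures reached saturation at 30 °C; 1 = growth at the plate median or of vehicle wells; lower values mean less growth of the strain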
Conditions: S. cerevisiae deletion strains, growth OD

Measured: normalized growth

CCCCCCc1cc2c(C)cc(=O)oc2cc1O
inactive: locus YAL013W, strain DEP1, active compounds read low 0.979 | locus YCL061C, strain MRC1, active compounds read low 0.968 | locus YDL101C, strain DUN1, active compounds read low 1.02 | locus YDL134C, strain PPH21, active compounds read low 0.976 | locus YDR150W, strain NUM1, active compounds read low 0.996 | locus YEL061C, strain CIN8, active compounds read low 0.966 | locus YGR078C, strain PAC10, active compounds read low 0.996 | locus YGR229C, strain SMI1, active compounds read low 0.976 | locus YHR030C, strain SLT2, active compounds read low 0.922 | locus YJL187C, strain SWE1, active compounds read low 0.938 | locus YJR043C, strain POL32, active compounds read low 1.03 | locus YKL190W, strain CNB1, active compounds read low 0.959 | locus YLR058C, strain SHM2 (second series), active compounds read low 0.981 | locus YLR085C, strain ARP6, active compounds read low 0.864 | locus YML094W, strain GIM5, active compounds read low 0.918 | locus YMR219W, strain ESC1, active compounds read low 0.973 | locus YMR263W, strain SAP30, active compounds read low 0.976 | locus YMR307W, strain GAS1, active compounds read low 0.803 | locus YNL153C, strain GIM3, active compounds read low 0.965 | locus YNL298W, strain CLA4 (second series), active compounds read low 0.942 | locus YNL322C, strain KRE1, active compounds read low 0.989 | locus YNR030W, strain Alg12, active compounds read low 0.927 | locus YOL006C, strain TOP1, active compounds read low 0.863 | locus YPL055C, strain LGE1, active compounds read low 0.896 | locus YPL241C, strain CIN2, active compounds read low 0.932 | locus YPR135W, strain CTF4, active compounds read low 0.792
active: locus YBR229C, strain ROT2, active compounds read low 0.895 | locus YHR087W, strain rtc3, active compounds read low 0.725 | locus YJR075W, strain HOC1, active compounds read low 0.888 | locus YLR039C, strain RIC1, active compounds read low 0.721 | locus YLR262C, strain YPT6, active compounds read low 0.782
